# Assay outcomes: PubChem, several laboratories
# PfHsp40 rescue = compounds rescuing yeast from Plasmodium falciparum HSP40 toxicity; S. cerevisiae expressing PfHsp40, growth rescue, ATP luminescence; growth rescue, % at 12.5 µM; hit rate 0.68% among 340,000; AID 504582; in the data active = growth rescue above about 28%, passing the limit was not always enough; inconclusive = no clear call, values can overlap the other calls;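 note: yeast W303a lacking pdr1 and pdr3 grown in galactose medium; growth measured after three days at 30 °C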
# PrP UTR inh = inhibition of PrP 5' UTR reporter expression; inhibition, % (concentration not given with the values); cell-based PrP 5' UTR mRNA reporter, plate reader; hit rate 0.35% among 340,000; AID 488862; in the data active = inhibition above about 52%; note: 0 = median of the neutral control wells
# BJeLR viability = BJeLR cell viability loss | inhibition, % (test concentration not listed) | BJeLR (HRASV12) viability, CellTiter-Glo ATP luminescence, 48 h | hit rate 0.17% among 300,000; in the data active = inhibition above about 50%; inconclusive = no clear call, values can overlap the other calls
# Yp Topo-I inh = blocks Yersinia pestis topoisomerase I activity; activity, % at 10 µM; hit rate 0.064% among 360,000; Y. pestis Topo-I cleavage product accumulation, plate reader; in the data active = activity above about 50%, passing the limit was not always enough; inconclusive = no clear call, values can overlap the other calls
# PrPC TRFRET = reduces human prion protein on the cell surface; cell surface PrPC, TR-FRET read-out; inhibition, % at 13.8 µM; P04156; hit rate 0.43% among 370,000; in the data active = inhibition above about 24%; note: 0% = median of the test wells and 100% = reference compound wells
# SSB-PriA inh = blocks PriA binding to SSB C-terminal tail | AlphaScreen SSBct-PriA binding, biotinylated peptide | inhibition, % at 33 µM | hit rate 0.6% among 430,000 | AID 1272365; in the data active = inhibition mostly above about 37%, no sharp cut-off; inactive = mostly below about 20%;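 note: plate controls were negative control peptide for no effect and reference peptide for full effect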
# Starred values were filed as active, the others as inactive; ? = inconclusive; · = not tested or not shown. In the library only some 1.7% were active in any assay of this set; here they are far more common.
SMILES,PfHsp40 rescue,PrP UTR inh,BJeLR viability,Yp Topo-I inh,PrPC TRFRET,SSB-PriA inh
COc1cccc(-c2csc(CN3CCNCC3)n2)c1,·,·,·,·,·,28.0
COc1cccc(NC=C2C(=O)OC3(CCCCC3)OC2=O)c1,314.0*,-12.5,-2.4,5.8,-0.7,-5.1
Cc1ccc(C)c(C(=O)CSc2cccc3cccnc23)c1,·,·,·,·,·,107.5*
Cc1ccc(-c2nc(C#N)c(N3CCCCCC3)o2)cc1,·,·,·,·,·,98.8*
O=C(CSc1ccc(NC(=O)c2ccccc2F)nn1)NCCc1ccccc1,·,·,·,·,·,-4.0
Cc1ccc(/C=N/c2sc3c(c2C#N)CCCCC3)o1,2.6,-54.3,-3.7,-12.2,1.0,·
OCC1OC(Oc2ccc(Cl)cc2)C(O)C(O)C1O (stereo not drawn),·,·,·,·,·,-1.0
Cc1csc2nc(O)c(C(=O)NCCCc3ccccc3)c(=O)n12,288.8*,-10.5,5.7,26.4,1.5,-7.7
Cc1cccc(Nc2nc(-c3ccccn3)cs2)n1,512.4*,·,-1.0,-2.4,-5.7,94.7*
COc1ccc2sc(-c3ccccc3OC)c(-c3ccc(OCCN4CCOCC4)cc3)c2c1,-0.8,-16.7,·,3.1,·,-3.0
CCOc1ccc2ccccc2c1C(=O)Nc1ccc2c(c1)CN(C(C)=O)CC2,·,·,·,·,·,-17.0
COc1ccc(Cc2c(C)nc(N)nc2Cl)cc1,-1.2,-9.7,-5.5,2.3,0.9,-6.6
CCSc1ccccc1C(=O)Nc1nnc(Cc2cccs2)o1,·,·,·,·,·,40.0*
FCCCOc1ccc(C=NOCc2c(Cl)cccc2Cl)cc1,·,·,·,·,·,-10.7
CCOc1ccc(NC=CC(=O)c2ccccc2)c([N+](=O)[O-])c1,·,·,·,·,·,43.2*
C=CCN1C(=O)C(C)(C)COc2cc(NS(=O)(=O)c3cc(CC)ccc3OC)ccc21,·,·,·,·,·,-19.0
CN(CCOC(=O)C1c2ccccc2Oc2ccccc21)C(C)(C)C,-0.9,-23.4,0.1,-1.1,·,-9.1
CC(NC(=O)COC(=O)/C=C/c1cccc(F)c1)c1ccccc1 (stereo not drawn),-1.2,-13.7,·,12.7,-6.4,-4.4
COC(=O)CS(=O)(=O)c1nnc([C@H](Cc2ccccc2)NC(=O)OC(C)(C)C)o1,0.4,16.3,11.6,5.3,3.1,11.7
Cc1ccc(NC(=O)Cn2cc(C(=O)C3CC3)c3ccccc32)c(C)c1,0.5,-2.8,-9.9,76.4*,0.6,13.0
CCOC(=O)CCC(=O)Nc1ccc(S(=O)(=O)Nc2ccc(F)cc2)cc1,·,·,·,·,·,1.0
Cc1ccc(OCc2nc(C#N)c(N3CCN(c4ccccc4)CC3)o2)cc1,·,·,·,·,·,74.2*
Cc1ccc(-c2nnc3n2N=C(c2ccccc2Br)CS3)cc1,19.2,1.3,-0.2,58.8*,2.6,0.6
O=C(Nc1ccccc1C(F)(F)F)N1CCC(Cn2ccnc2)CC1,·,·,·,·,·,-8.0
Oc1ccc(Cl)cc1/C=C/c1ccc2cccc(O)c2n1,160.0*,-19.0,6.0,-21.7,-23.2,-3.2
SMILES,PfHsp40 rescue,PrP UTR inh,BJeLR viability,Yp Topo-I inh,PrPC TRFRET,SSB-PriA inh
COc1ccc(C)cc1NC(=O)CSc1nnc(COc2ccc(Cl)cc2)n1Cc1ccco1,48.1*,-27.7,-2.8,2.8,8.9,7.3
O=C(CSC1=Nc2cccnc2Nc2ccccc21)Nc1ccc(F)cc1F,·,·,·,·,·,41.0*
COc1ccc(SCC2CCN(C(=O)Nc3ccccc3F)CC2)cc1,·,·,·,·,·,14.0
C(=C\c1ccccc1)/CSc1nnc(-c2ccccn2)n1Cc1ccco1,0.6,-20.4,34.2,32.1,-10.3,67.8*
N#Cc1nc(Cc2ccccc2)oc1N1CCCC1,2.5,-20.7,2.8,6.8,1.1,-2.5
N#Cc1nc(-c2cccs2)oc1NCCc1ccccc1,105.7*,-12.2,5.0,17.8,10.0,21.4
COc1cccc(-c2sc3ccc(OC)cc3c2-c2ccc(OCCN(C)C)cc2)c1,30.5*,-6.3,·,-20.2,-15.8,-9.7
Cc1nnsc1C(=O)N1Cc2cnc(N3CCOCC3)nc2C1,·,·,·,·,·,-3.0
N#Cc1nc(-c2ccco2)oc1N1CCc2ccccc2C1,1.3,-9.7,1.9,6.2,0.9,43.2*
Nc1[nH]c(=O)ncc1F,370.1*,-0.3,9.2,-3.1,2.4,-2.2
Cc1cc(C)c2c(c1)c(=O)c1c(n2C)CCN(C(=O)Nc2ccccc2C)C1,·,·,·,·,·,7.0
Oc1ccc(-c2ccccc2)cc1Br,·,·,·,·,·,-26.0
CC1=CC(=NNc2ccccc2[N+](=O)[O-])CC(C)(C)C1,·,·,·,·,·,116.7*
Cn1ccnc1N1CCN(C(=O)c2ccc(F)cc2F)CC1,·,·,·,·,·,10.0
COc1ccccc1C(CNc1ncccc1[N+](=O)[O-])N(C)C (stereo not drawn),0.3,-3.5,0.8,7.0,-26.6,7.9
O=C(CCc1ccccc1O)NN=Cc1ccc(Sc2cccc3cccnc23)o1,·,·,·,·,·,93.5*
O=[N+]([O-])c1ccc(N=NN(CCO)CCO)cc1,1.4,-6.3,0.4,-2.6,-17.1,2.2
Cc1ccc(-c2[nH]c3cc(C(N)=O)ccc3c(=O)c2O)cc1,44.2*,-17.9,8.0,-1.6,-30.1,-7.1
C#CCn1c(=NC(=O)CN2C(=O)CCC2=O)sc2cccc(Cl)c21,·,·,·,·,·,-4.0
CCCCN1C(=O)/C(=C/C=C2\Oc3ccccc3N2CC)SC1=S,-2.0,-23.0,-3.0,-0.1,-14.7,-3.5
CCN(CC)C(=O)c1sc(NC(=O)c2ccncc2)c(C(=O)OC)c1C,-1.3,-30.1,-4.1,-5.2,9.3,64.8*
COC(=O)c1sccc1NC(=O)C1CCCCC1C(=O)O (stereo not drawn),-1.0,-43.1,2.7,-8.1,37.1*,-10.9
Cc1cccc(-n2ncc3c(=O)n4c(nc32)SC[C@@H]4CC(=O)NCCCn2ccnc2)c1,·,·,·,·,·,-8.0
CCn1c(SCC(=O)N2CCCc3ccccc32)nnc1-c1ccco1,48.4*,-2.3,6.8,-3.4,2.7,1.0
C=CCN1C(=O)C(Cc2ccccc2)S/C1=N/N=C\c1ccccc1 (stereo not drawn),·,·,·,·,·,56.0*
SMILES,PfHsp40 rescue,PrP UTR inh,BJeLR viability,Yp Topo-I inh,PrPC TRFRET,SSB-PriA inh
CSc1cc(-c2ccccc2)n(Cc2ccccc2Cl)c(=O)c1C#N,-0.4,-26.2,51.1*,3.0,-6.4,12.2
O=[N+]([O-])c1ccc(/C=N/NC(=S)Nc2ccc(Cl)cc2Cl)s1,240.1*,-24.2,4.1,-12.8,-6.5,·
Nc1cc(N)cc(-c2nc3ccccc3[nH]2)c1,-1.4,-21.1,·,-37.0,-5.2,45.1*
COc1ccc(NC(=O)CC2Sc3ncnn3C2=O)cc1 (stereo not drawn),1.3,-7.8,1.6,5.0,-3.0,10.6
COc1cccc(C(CNS(=O)(=O)c2ccccc2F)OC)c1 (stereo not drawn),·,·,·,·,·,4.0
CCCCOc1ccc(NC(=O)N(Cc2cccs2)Cc2cccn2C)cc1,·,·,·,·,·,3.0
Oc1ccc(CN2CCC(Cc3ccccc3)CC2)c2cccnc12,·,·,7.1,·,0.3,62.1*
CN(C)S(=O)(=O)c1cccc(NC(=S)NN=Cc2cc(Br)ccc2O)c1,·,·,·,·,·,46.6*
CCOC(=O)c1ccc(NC(=O)CC2Sc3ncnn3C2=O)cc1 (stereo not drawn),41.5*,-20.2,-11.5,5.5,-2.5,5.2
Cc1ccc(Cl)c2sc(NC(=O)c3ccc(S(=O)(=O)N(C)Cc4ccco4)cc3)nc12,·,·,·,·,·,8.0
CC(=O)N1C2CCC1CC(S(=O)(=O)c1ccccc1)C2 (stereo not drawn),·,·,·,·,·,-7.0
